Inconclusive results are not listed. Active and inactive are the calls of the source. Unless noted, the call rests on the fitted dose curve; in most records, active means well fitted curve in the direction sought with a large enough effect; inconclusive means small, poorly fitted or top-dose-only effect, or another doubt; inactive means no such curve, though single readings can be large; an effect the other way counts as inactive or inconclusive.

In assay [1] the target is Lysosomal acid glucosylceramidase (Homo sapiens) (UniProt P04062). As to the kind of experiment: Glucocerebrosidase-p2 (AID 348; in the data active means potency below about 10 µM; further: potency means the concentration at half of the fitted maximal effect). The note with it: purified GBA, blue fluorogenic substrate, 40 min. An outline of the steps: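 Compounds titrated from 0.6 nM upwards against 0.2 nM enzyme in pH 5.9 citric acid/KH2PO4, taurocholate, tween-20; blue fluorogenic substrate 80 uM, 40 min room temperature, stopped and read Ex 365/Em 440 for AC50.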
Lysosomal acid glucosylceramidase (Homo sapiens), sequence (P04062 whole entry, looked up): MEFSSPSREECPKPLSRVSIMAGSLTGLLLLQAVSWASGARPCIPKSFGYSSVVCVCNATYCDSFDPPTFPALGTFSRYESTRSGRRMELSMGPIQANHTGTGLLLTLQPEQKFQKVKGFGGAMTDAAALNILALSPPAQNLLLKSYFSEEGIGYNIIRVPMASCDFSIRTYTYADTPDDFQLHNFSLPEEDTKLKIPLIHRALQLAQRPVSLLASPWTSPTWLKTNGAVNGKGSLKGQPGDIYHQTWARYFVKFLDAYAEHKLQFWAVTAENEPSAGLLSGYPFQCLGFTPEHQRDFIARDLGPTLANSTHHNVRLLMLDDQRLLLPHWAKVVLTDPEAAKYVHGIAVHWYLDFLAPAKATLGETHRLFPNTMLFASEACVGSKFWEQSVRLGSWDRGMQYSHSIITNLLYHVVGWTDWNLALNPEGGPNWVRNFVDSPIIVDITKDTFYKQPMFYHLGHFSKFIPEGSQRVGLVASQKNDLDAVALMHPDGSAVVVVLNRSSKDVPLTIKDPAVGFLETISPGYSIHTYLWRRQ

For assay [2], the target named is Cytochrome P450 1A2 (Homo sapiens) (UniProt P05177). Nature of the assay: p450-cyp1a2 (AID 410; calls by dose curve; further: potency means the concentration at half of the fitted maximal effect). The note with it: recombinant CYP1A2, luciferin-ME demethylation, luminescence; series mostly up to 57 µM. The gist of the method:
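Luminescent readout of luciferin formed from Luciferin-ME by human CYP1A2; data normalized against complete inhibition by 57 uM furafylline. Enzyme 20nM, substrate 100uM at Km, 100mM KPO4 buffer, 60 min reaction at room temperature.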

Assay [3] concerns the target Glucocorticoid receptor (Homo sapiens) (UniProt P04150). As to the kind of experiment: GR-GFP Redistribution (AID 450;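 active means compounds whose dose series gives a full or clear partial fitted curve of increased nuclear translocation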; further: potency means the concentration at half of the fitted maximal effect). The note with it: U2OS GR-GFP nuclear translocation, laser cytometry, 2 h.
Assay [4] shares this target. Nature of the assay: GR-EFC Redistribution (AID 451; calls by dose curve; further: potency means the concentration at half of the fitted maximal effect). Conditions: CHO-K1 GR-EFC translocation, beta-gal luminescence, 2 h. The gist of the method: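 CHO-K1 cells expressing nuclear EA and GR-ED fragments of b-gal; compounds titrated up to 46 uM final, 2 h at 37 C. GR nuclear translocation read as complemented b-gal luminescence after 1 h RT detection.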
Assay [5] concerns the target Mitogen-activated protein kinase 10 (Mus musculus) (UniProt Q61831). Nature of the assay: JNK3 AlphaScreen Assay (AID 530; active means well fitted curve in either direction with a large enough effect, not every such curve was filed as active;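 further: kinase came from lysate of stimulated human HepG2 cells; signal reports phosphorylation of biotinylated GST-cJun 1-79 at Ser73 with 10 µM ATP; on the % scale 0 is the no-effect control and ±100 the full control effect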). Conditions: JNK3 lysate, c-Jun phosphorylation; series mostly up to 57.1 µM. The gist of the method:
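Pre-activated (IL-1β/TNFα) JNK3 in HepG2 lysates phosphorylates biotin-GST-cJun(1-79), 10 uM ATP; anti-phospho-cJun(Ser73) AlphaScreen read at room temperature, pH 7.6 Tris buffer. Compounds pre-incubated 15 min as titrations.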
(Bead proximity is the source of the signal in Alpha formats.)

The target in assay [6] is Cytochrome P450 3A4 (Homo sapiens) (UniProt P08684). As to the kind of experiment: qHTS Assay for Activators of Cytochrome P450 3A4 (AID 885). Further: nearly all actives have a fitted effect of over 65% in size. Conditions: recombinant CYP3A4, Luciferin-PPXE luminescence, 60 min; series mostly up to 57.1 µM. The gist of the method: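 Quantitative HTS format: compounds preincubated with 20nM human CYP3A4 and Luciferin-PPXE substrate at KM, reaction started by NADPH regeneration, stopped after 60 min, luciferase luminescence read 20 min later.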
Cytochrome P450 3A4 (Homo sapiens), sequence (P08684 whole entry, looked up): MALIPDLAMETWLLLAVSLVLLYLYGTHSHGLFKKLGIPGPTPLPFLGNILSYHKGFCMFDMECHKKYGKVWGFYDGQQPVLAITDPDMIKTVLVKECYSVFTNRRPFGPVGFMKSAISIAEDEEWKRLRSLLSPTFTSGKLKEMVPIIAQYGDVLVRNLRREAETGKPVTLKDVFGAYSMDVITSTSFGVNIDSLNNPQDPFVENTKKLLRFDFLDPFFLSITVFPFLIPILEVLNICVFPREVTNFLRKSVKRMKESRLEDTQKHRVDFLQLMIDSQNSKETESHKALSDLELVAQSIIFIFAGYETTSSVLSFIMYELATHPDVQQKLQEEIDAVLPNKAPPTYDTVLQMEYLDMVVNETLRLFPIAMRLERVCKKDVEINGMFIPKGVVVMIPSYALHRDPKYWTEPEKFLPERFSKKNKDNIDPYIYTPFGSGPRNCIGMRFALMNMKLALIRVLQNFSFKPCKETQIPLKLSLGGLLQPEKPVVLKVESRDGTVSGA

For assay [7], the target named is Cytochrome P450 2C19 (Homo sapiens) (UniProt P33261). Nature of the assay: qHTS Assay for Inhibitors and Substrates of Cytochrome P450 2C19 (AID 899). Further: potency means the concentration at half of the fitted maximal effect; nearly all actives have a fitted effect of over 60% in size. The note with it: recombinant CYP2C19, luciferin-H EGE luminescence; series mostly up to 57.1 µM. An outline of the steps: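 Signal comes from luciferase acting on luciferin released by CYP2C19-mediated hydroxylation of Luciferin-H EGE, 10uM (KM). Assay mix: 5nM enzyme, 50mM KPO4; 60 min at 37C with NADPH regeneration. Data normalized against 57uM ketoconazole.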
Cytochrome P450 2C19 (Homo sapiens), sequence (P33261 whole entry, looked up): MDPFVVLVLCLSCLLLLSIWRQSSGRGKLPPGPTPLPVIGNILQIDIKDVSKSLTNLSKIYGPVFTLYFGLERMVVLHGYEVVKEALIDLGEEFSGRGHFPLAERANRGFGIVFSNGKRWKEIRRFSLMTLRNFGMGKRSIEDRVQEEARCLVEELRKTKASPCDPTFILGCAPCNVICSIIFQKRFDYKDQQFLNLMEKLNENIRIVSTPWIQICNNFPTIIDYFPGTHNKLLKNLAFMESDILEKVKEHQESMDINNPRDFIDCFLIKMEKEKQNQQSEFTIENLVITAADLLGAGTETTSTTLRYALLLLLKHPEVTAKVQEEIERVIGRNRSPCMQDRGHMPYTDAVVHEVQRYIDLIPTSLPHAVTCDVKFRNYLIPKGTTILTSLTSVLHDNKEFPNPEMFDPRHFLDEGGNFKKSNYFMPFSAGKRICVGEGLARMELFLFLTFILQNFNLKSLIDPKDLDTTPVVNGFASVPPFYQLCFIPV
A general note: In qHTS, concentration-response curves come from the screen itself.

A short description of assay [8]: Confirmation and Secondary Assay for Modulators of Hemoglobin Beta Chain Splicing at IVS2 654 locus (AID 910).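 Further: HeLa cells stably carrying EGFP split by mutant beta-globin IVS2-654 intron; % of control where 0% means no effect.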 Conditions: HeLa EGFP-654 splicing reporter, GFP fluorescence, 48 h; series mostly up to 38.3 µM. An outline of the steps: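 HeLa cells stably expressing EGFP interrupted by β-globin IVS2-654 intron, seeded overnight in Opti-MEM/2% FCS, then treated 2 days at 37 °C. Restored splicing read as total peak GFP intensity per well by laser scanning cytometry (488 nm excitation, 500–520 nm emission); 500 nM antisense PNA as control.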

Assay [9] is described as follows: qHTS Assay for Identification of Small Molecule Agonists for Hypoxia Response Element Signaling Pathway (AID 914; active means well fitted activation curve with a large enough effect in the signal ratio, with a control signal flat, not every such curve was filed as active; the % refers to the signal ratio; further: potency means the concentration at half of the fitted maximal effect). Conditions: ME-180 HRE-bla reporter, beta-lactamase ratio, CoCl2, 17 h; activation: stronger effect = higher value. The gist of the method: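 Positive modulation of EC50 CoCl2-induced hypoxia response element signaling is measured in ME-180 cells with a beta-lactamase reporter. Compounds are titrated, incubation runs 17 hours, and %Activity derives from the blue/green ratio.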

Assay [10] is described as follows: Confirmation and Secondary Assay for Modulators of Hemoglobin Beta Chain Splicing at IVS2 705 locus (AID 930).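 Further: HeLa cells stably expressing the EGFP-705 splicing reporter; GFP fluorescence per well restored by corrected splicing of the IVS2-705 intron in EGFP; % of control where 0% means no effect.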 Conditions: HeLa EGFP-705 splicing reporter, GFP fluorescence, 48 h; series mostly up to 38.3 µM. An outline of the steps:
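First, HeLa EGFP-705 cells are seeded at 500/well in Optimem with 2% FCS and left overnight. Next, compound or DMSO is added for 2 days. Finally wells are laser-scanned and total peak GFP intensity scored.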

A short description of assay [11]: qHTS Assay for Lipid Storage Modulators (AID 1519; calls by dose curve; on activity change, negative = inhibition: on the % scale 0 is the no-effect control and ±100 the full control effect). Conditions: Drosophila S3 cells, BODIPY lipid droplet/cell ratio, laser cytometry, cells loaded with oleic acid; for activity change, negative = inhibition: at 57.5 µM (top of the series). An outline of the steps: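 Cells seeded at 5,000 per well were treated with compounds over a concentration series and loaded with oleic acid (400 uM, as added). Lipid droplet fluorescence (488 nm excitation, 500-530 nm channel) was read by laser-scanning cytometry and normalized to 20 uM Triacsin C.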

For assay [12], the target named is Ubiquitin carboxyl-terminal hydrolase 1 (Homo sapiens) (UniProt O94782). Nature of the assay: Inhibitors of USP1/UAF1: Pilot qHTS (AID 504865).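 Further: rhodamine fluorescence freed from ubiquitin-rhodamine substrate followed over time; top concentration of the series differs between compounds; on the % scale 0 is the no-effect control and ±100 the full control effect; nearly all actives have a fitted effect of over 35% in size.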 The note with it: purified USP1/UAF1, Ub-rhodamine cleavage fluorescence; series mostly up to 54.9 µM. The gist of the method:
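Deubiquitinase activity followed as kinetic rhodamine fluorescence release from 150 nM Ub-Rho. 1 nM USP1/UAF1 with compound, after 15 min room-temperature preincubation, in HEPES pH 7.8 buffer containing TCEP, EDTA, BSA and Tween-20.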

Assay [13] in a line: Primary qHTS for small molecule stabilizers of the endoplasmic reticulum resident proteome: Secreted ER Calcium Modulated Protein (SERCaMP) assay (AID 1508630). Further: on the % scale 0 is the no-effect control and ±100 the full control effect. The note with it: SH-SY5Y GLuc-SERCaMP (Gaussia luciferase released on ER calcium loss) secretion, thapsigargin, luminescence; series mostly up to 38.4 µM. An outline of the steps: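 GLuc-SERCaMP-expressing SH-SY5Y cells, pretreated 16 h with compound, are challenged with thapsigargin to empty ER calcium stores; after 4 h, coelenterazine is added directly to the medium and luminescence is imaged.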

A short description of assay [14]: Stat Signaling Pathway (AID 446; active means well fitted curve in either direction with a large enough effect, not every such curve was filed as active;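 further: ME-180 cervical cancer cells given 40 pM IL-6 alongside compound; SIE-controlled beta-lactamase reporter measured as 460/530 nm FRET emission ratio; on the % scale 0 is the no-effect control and ±100 the full control effect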). Conditions: ME-180 (cervical carcinoma) SIE beta-lactamase reporter, IL-6 stimulated, 5 h; at 7.69 µM (top of the series) unless noted. An outline of the steps: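 IL-6/STAT signaling read in ME-180 cells via an SIE beta-lactamase reporter. Stimulus was 40 pM IL-6 (its AC50) for 5 hrs, so both activation and inhibition register.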
Assay [15] has as its target 3',5'-cyclic-AMP phosphodiesterase 4B (Homo sapiens) (UniProt Q07343). As to the kind of experiment: qHTS Assay for Inhibitors of PDE-IV (AID 607; active means well fitted activation curve with a large enough effect in the main read-out, with a control signal flat, not every such curve was filed as active; further: % of control where 0% means no effect). Conditions: HEK293 ACTOne CNG channel cells, membrane potential fluorescence; series mostly up to 22.9 µM. The gist of the method:
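Live HEK293 cells with a modified cyclic nucleotide-gated (CNG) channel report intracellular cAMP via membrane-potential dye fluorescence (ex 535/em 590 nm). Endogenous PDE-IV was targeted. Compounds were tested at up to 22.9 uM final; RO 20-1724 100 uM served as control.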

The target in assay [16] is Cytochrome P450 2C9 (Homo sapiens) (UniProt P11712). As to the kind of experiment: qHTS Assay for Inhibitors and Substrates of Cytochrome P450 2C9 (AID 883). Further: potency means the concentration at half of the fitted maximal effect; nearly all actives have a fitted effect of over 60% in size. Conditions: recombinant CYP2C9, luciferin-H luminescence, 60 min; series mostly up to 57.1 µM. An outline of the steps: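 Signal: luciferase luminescence reporting luciferin produced by CYP2C9. Conditions: 10nM enzyme, Luciferin-H 100uM at KM, 25mM KPO4, 37C, 60 min NADPH-driven reaction. Reference: 57uM sulphaphenazole as 100% inhibition.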
Cytochrome P450 2C9 (Homo sapiens), sequence (P11712 whole entry, looked up): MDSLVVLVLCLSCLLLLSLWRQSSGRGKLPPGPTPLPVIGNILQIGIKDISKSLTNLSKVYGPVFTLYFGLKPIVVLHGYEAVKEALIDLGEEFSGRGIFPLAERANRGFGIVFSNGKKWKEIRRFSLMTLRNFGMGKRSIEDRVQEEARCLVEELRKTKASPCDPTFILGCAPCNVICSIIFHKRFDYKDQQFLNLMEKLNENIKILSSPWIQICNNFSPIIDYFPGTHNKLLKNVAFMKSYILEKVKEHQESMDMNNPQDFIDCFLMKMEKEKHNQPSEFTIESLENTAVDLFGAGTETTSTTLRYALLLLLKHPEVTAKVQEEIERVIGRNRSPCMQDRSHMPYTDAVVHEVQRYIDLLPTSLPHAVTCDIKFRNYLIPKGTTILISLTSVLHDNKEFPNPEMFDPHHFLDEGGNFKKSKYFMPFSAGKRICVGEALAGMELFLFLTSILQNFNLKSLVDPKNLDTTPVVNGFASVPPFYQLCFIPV

Where [17] appears, read: measured here: cell count channel max response.
Where [18] appears, read: measured here: lipid channel max response.

Glucocorticoid receptor (Homo sapiens), sequence (P04150 whole entry, looked up, the tested form may be a part): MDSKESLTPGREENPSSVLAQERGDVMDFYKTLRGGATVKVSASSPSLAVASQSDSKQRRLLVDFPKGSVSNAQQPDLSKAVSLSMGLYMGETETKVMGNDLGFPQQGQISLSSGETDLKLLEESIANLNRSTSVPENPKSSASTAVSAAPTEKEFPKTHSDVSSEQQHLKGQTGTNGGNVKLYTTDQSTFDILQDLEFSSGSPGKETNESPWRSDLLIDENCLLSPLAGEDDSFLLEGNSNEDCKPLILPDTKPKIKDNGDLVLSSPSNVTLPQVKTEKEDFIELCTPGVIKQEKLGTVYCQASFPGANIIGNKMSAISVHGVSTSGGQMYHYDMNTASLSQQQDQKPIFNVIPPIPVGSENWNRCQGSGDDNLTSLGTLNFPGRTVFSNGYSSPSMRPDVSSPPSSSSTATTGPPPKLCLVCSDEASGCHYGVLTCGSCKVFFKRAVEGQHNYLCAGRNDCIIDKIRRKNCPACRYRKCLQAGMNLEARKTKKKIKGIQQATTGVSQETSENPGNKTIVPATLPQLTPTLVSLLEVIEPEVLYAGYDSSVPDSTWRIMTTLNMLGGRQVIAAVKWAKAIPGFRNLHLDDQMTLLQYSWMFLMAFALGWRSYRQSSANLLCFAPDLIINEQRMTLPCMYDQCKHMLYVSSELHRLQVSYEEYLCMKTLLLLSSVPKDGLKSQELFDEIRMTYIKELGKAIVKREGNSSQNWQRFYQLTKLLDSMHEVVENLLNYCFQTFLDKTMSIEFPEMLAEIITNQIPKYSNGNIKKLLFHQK
3',5'-cyclic-AMP phosphodiesterase 4B (Homo sapiens), sequence (Q07343 whole entry, looked up): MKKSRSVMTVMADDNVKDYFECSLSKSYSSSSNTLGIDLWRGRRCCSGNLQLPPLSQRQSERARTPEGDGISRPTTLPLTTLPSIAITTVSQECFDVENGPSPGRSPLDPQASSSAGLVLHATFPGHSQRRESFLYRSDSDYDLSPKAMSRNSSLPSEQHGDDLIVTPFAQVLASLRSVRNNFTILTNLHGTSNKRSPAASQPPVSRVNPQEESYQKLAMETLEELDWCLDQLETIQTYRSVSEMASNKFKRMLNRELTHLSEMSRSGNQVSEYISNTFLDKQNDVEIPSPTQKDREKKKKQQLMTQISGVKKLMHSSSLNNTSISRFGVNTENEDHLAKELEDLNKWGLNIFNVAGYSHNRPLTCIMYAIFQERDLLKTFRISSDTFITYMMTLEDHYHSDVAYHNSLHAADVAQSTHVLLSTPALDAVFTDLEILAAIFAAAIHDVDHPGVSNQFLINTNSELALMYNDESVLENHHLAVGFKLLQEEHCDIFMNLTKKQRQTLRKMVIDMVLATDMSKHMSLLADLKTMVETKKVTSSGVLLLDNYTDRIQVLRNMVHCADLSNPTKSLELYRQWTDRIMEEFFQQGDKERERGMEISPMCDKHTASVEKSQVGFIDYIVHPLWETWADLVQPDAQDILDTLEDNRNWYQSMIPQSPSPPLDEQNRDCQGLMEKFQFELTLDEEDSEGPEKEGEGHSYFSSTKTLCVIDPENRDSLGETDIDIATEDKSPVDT
Cytochrome P450 1A2 (Homo sapiens), sequence (P05177 whole entry, looked up): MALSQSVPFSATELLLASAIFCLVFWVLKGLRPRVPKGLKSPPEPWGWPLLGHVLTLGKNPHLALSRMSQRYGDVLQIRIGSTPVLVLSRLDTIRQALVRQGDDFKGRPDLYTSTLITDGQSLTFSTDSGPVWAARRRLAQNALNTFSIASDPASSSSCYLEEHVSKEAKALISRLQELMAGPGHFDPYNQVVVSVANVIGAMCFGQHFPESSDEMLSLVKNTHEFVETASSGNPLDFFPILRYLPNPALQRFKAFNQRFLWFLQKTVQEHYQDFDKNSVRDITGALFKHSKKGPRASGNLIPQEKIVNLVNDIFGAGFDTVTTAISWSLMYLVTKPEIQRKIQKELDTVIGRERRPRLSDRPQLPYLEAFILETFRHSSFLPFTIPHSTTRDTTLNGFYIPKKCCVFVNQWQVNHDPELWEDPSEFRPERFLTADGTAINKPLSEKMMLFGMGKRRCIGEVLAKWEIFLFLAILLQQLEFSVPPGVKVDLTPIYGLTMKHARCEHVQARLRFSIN
Ubiquitin carboxyl-terminal hydrolase 1 (Homo sapiens), sequence (O94782 whole entry, looked up): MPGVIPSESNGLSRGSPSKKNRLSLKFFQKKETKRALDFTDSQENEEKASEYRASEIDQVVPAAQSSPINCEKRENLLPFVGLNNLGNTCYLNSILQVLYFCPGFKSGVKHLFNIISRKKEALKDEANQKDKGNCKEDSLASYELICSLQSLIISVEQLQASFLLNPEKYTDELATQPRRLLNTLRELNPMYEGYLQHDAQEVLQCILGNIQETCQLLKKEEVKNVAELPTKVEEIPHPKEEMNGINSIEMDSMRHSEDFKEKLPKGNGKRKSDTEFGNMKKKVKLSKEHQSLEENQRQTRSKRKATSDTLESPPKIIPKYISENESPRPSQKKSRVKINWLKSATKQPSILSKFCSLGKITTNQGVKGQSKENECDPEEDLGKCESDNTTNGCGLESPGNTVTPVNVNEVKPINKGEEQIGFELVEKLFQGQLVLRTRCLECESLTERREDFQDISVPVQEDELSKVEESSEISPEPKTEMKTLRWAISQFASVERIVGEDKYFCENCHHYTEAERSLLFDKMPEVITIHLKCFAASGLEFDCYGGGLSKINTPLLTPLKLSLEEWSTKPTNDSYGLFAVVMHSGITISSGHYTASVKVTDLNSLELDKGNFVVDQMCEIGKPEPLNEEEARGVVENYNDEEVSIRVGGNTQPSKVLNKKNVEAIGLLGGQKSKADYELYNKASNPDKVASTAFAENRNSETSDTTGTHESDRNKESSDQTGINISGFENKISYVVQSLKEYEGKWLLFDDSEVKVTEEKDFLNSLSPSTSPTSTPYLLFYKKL

`Cc1noc(C)c1-c1ccc2ncnc(N(C)Cc3ccco3)c2c1`: the Potency in assay [1] was > 11.4 µM (inactive); in assay [2], 2.51 µM (active); in assay [3], > 46 µM (inactive); in [4], > 46 µM (inactive); in assay [7], 5.01 µM (active); in assay [9], 1.58 µM (active). Also, the Potency result in assay [5], in assay [6], in assay [8] and in assay [12] was “inactive” in each case. Also, the compound was called inactive in assay [10] and in assay [13]. The activity change, negative = inhibition in assay [11] was 2.4% (inactive). Besides, the max response in assay [11] (setting [17]) was determined as 23.8%; in assay [11] (setting [18]), 25.4%.
Regarding `N#Cc1cccc(NC(=O)N2CCCC3(CCN(S(=O)(=O)c4ccccc4)CC3)C2)c1`, the results for the Potency in assay [1] and in assay [4] were > 11.4 µM (inactive) and > 46 µM (inactive), respectively. Further, the activity, negative = inhibition in [14] is -2.4% (inactive). The Potency result in assay [5] and in [15] was “inactive” each time. The activity change, negative = inhibition in assay [11] was -3.45% (inactive). Further, the max response is 1.48% in assay [11] (setting [17]) and -1.95% in assay [11] (setting [18]). Further, in [13], the outcome was inactive.
Take `O=C(c1cccc(F)c1)N1CCC2(CCCN(C(c3ccccc3)c3ccccc3)C2)CC1`: the Potency in assay [1] is > 11.4 µM (inactive); in assay [2] it was 6.31 µM (active); in [4] it was > 46 µM (inactive); in [16], 3.16 µM (active). In addition, the activity, negative = inhibition in assay [14] is 17.2% (inactive). In addition, the Potency result in assay [5] and in assay [15] was “inactive” throughout. In addition, the activity change, negative = inhibition in assay [11] is 2.12% (inactive). The max response turned out to be 14.6% in assay [11] (setting [17]) and 19.7% in [11] (setting [18]). The result in assay [13] was inactive.

The values are drawn from PubChem BioAssay (NCATS).
